# The list is not random: actives were taken first. Their share in the collection is about 1.1%.
# 26S disassembly – inhibitors of ATP-driven 26S proteasome dissociation, primary screen, biochemical, bead-based flow cytometry, GFP-tagged proteasome; AID 751, 2007; 24,000 tested, 0.2% active; anti-FLAG beads, GFP-proteasome disassembly; inhibition of disassembly, % (no concentration beside the values);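 active means inhibition of disassembly above about 33%, limit read from the data; inconclusive means likely self-fluorescent, control bead median signal at least 40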;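 further: higher percent means more bead fluorescence retained so stronger block of disassembly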
# VLA-4 allo ag – enhancers of LDV-FITC binding to VLA-4 integrin, primary screen, Jurkat cells, flow cytometry. 24,000 tested, under 10 active. activation, % at 10 µM (by protocol). AID 528, 2006. Integrin alpha-4 (Homo sapiens), P13612;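 active means fluorescent ligand binding to cells raised by more than 40% of the manganese-induced maximum; inconclusive means compound's own fluorescence above 85% of the ligand control signal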
# Target sequence (P13612 whole entry, looked up): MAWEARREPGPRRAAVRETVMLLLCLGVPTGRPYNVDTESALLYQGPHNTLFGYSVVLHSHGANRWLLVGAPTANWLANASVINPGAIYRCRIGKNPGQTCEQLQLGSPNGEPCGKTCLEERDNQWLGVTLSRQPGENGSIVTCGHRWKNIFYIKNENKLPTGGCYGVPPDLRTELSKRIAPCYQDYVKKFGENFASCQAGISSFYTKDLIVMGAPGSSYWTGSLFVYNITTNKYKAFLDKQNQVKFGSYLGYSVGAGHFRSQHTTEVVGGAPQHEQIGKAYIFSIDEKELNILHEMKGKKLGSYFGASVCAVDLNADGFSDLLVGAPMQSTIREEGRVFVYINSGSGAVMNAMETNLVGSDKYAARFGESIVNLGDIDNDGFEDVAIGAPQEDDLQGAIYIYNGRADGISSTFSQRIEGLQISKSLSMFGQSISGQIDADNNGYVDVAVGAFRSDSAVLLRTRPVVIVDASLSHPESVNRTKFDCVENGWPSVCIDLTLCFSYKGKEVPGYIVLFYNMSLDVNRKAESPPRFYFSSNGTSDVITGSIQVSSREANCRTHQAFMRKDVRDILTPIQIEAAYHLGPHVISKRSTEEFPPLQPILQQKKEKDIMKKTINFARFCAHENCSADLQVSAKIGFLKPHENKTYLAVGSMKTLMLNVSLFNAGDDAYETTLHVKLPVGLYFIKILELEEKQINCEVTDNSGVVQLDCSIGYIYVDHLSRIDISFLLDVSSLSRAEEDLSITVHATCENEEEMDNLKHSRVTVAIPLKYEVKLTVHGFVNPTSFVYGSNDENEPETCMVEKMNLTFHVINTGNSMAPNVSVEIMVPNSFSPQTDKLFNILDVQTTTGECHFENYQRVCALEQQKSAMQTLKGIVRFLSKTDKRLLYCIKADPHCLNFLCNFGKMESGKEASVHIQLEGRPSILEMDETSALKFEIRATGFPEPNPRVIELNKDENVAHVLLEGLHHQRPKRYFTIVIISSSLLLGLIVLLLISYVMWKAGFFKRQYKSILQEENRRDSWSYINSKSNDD
# Autofluor Jurkat – compound autofluorescence on Jurkat cells, primary screen, artefact control for VLA-4 allosteric ligand project, cell-based, flow cytometry; active compounds read high; 1 = vehicle-only cell background; fluorescence ratio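 (tested at 10 µM compound in the well)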; 24,000 tested, 0.61% active;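 active means fluorescence ratio above 2.44, which is 1 plus 3 SD of all ratios; inconclusive means signal too bright to measure linearly, ratio around 10 or more; inactive means fluorescence ratio below 2.44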;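 further: green fluorescence of cells measured with 488 nm excitation and 530 nm emission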
# VLA-4 antagonist – inhibitors of LDV-FITC binding to Mn2+-activated VLA-4, primary screen, Jurkat cells; Integrin alpha-4 (Homo sapiens), P13612; LDV-FITC binding with Mn2+, flow cytometry; 100% = Mn2+-driven binding gain fully reversed; inhibition, % at 10 µM (by protocol); 24,000 tested, 0.2% active; AID 529, 2006;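 active means inhibition above 50%; inconclusive means compound itself fluorescent, judged against control cell fluorescence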
# A number is an active result; . = inactive; ? = inconclusive; / = not tested or not shown.
SMILES,26S disassembly,VLA-4 allo ag,Autofluor Jurkat,VLA-4 antagonist
O=C(CN1CCN(Cc2ccc(Cl)cc2)C1=O)NCCN1CCCC1,49,?,.,?
CC(=O)N(C)C1(c2nnnn2CCOC(=O)Nc2cccc3ccccc23)CCCC1,.,.,.,.
COc1ccccc1NC(=O)c1ccc(NC(=O)CSc2nnnn2C)cc1,.,.,.,.
O=C(Nc1ccccc1)C1=C(O)CC(c2ccco2)CC1=Nc1ccccc1 (configuration not stated),47,.,.,.
O=c1nc(N2CCCC2)nc(Nc2ccccc2)[nH]1,.,.,.,.
CC1=CCC(C(C)(C)NC(=O)c2ccccc2)C/C1=N\O (configuration not stated),.,.,.,.
COCc1nnc(NC(=O)c2ccc(S(=O)(=O)N3CCCCCC3)cc2)o1,.,?,2.5,?
COc1cc(NS(=O)(=O)c2cccc3nsnc23)c(C(=O)O)cc1OC,.,.,.,.
CCOC(=O)Cn1c(=O)oc2cc(S(=O)(=O)Nc3cc(OCC)ccc3OCC)ccc21,.,?,.,?
CCCCCCC(c1c(C)n(C)n(-c2ccccc2)c1=O)c1c(C)n(C)n(-c2ccccc2)c1=O,.,.,.,.
Cc1onc(-c2ccccc2)c1C(=O)NC(C)C,.,.,.,.
COc1ccc(OC)c(/C=c2\sc3nc(-c4cccs4)nn3c2=O)c1,.,?,4.1,?
COc1ccc(OC)c(C2C=C(c3ccc(C)c(C)c3)Nc3nnnn32)c1 (configuration not stated),.,?,3.6,?
COc1ccc(-c2nc(C(N)=O)c3[nH]c(=O)n(-c4cccc(Cl)c4)c3n2)cc1OC,.,?,4.5,?
COc1ccc(-c2nnc(Nc3nc4c(OC)cccc4s3)o2)cc1,.,.,.,66
CCOc1ccc(C2N(c3ccc(OC)cc3)C(=O)C3CCCN32)cc1OC (configuration not stated),.,.,.,.
Cc1nnc(NC(=O)c2ccc(S(=O)(=O)N3CCCCCC3)cc2)o1,.,.,.,.
Cc1ccccc1-n1c(=O)cc(N2CCC3(CC2)OCCO3)[nH]c1=O,.,.,.,.
CCOC(=O)N1CCC(NC(=O)c2ccc(CS(=O)(=O)c3ccc(OC)cc3)o2)CC1,.,.,.,.
CCOc1ccc(C2N(c3ccc(F)cc3)C(=O)C3CCCN32)cc1OC (configuration not stated),51,.,.,.
CCC(=O)N1CCCc2cc(S(=O)(=O)N3CCN(c4ccccn4)CC3)ccc21,.,?,.,?
CCOc1cc(C2C(C(=O)OC)=C(C)N=C3SCCC(=O)N32)ccc1OC(C)=O (configuration not stated),.,?,2.7,?
CCOc1ccc(NC(=O)c2oc3ccccc3c2NC(=O)CC)cc1,.,?,.,?
Cc1cc(O)c(-c2cc(C(=O)Nc3ccc(S(=O)(=O)N4CCOCC4)cc3)[nH]n2)cc1C,.,.,.,56
CCOC(=O)CSc1nc2ccccc2n1C(=O)OCC,.,?,2.8,?
SMILES,26S disassembly,VLA-4 allo ag,Autofluor Jurkat,VLA-4 antagonist
CCCC1C(C#N)=C(N)Oc2n[nH]c(C(C)(C)C)c21 (configuration not stated),.,.,.,.
CCN(CC)c1ccc(C=N/C(C#N)=C(\N)C#N)cc1,?,?,5.9,?
CCOc1cc2[nH]c(=O)n(CC3CCC(C(=O)NC(C)CC)CC3)c(=O)c2cc1OCC (configuration not stated),.,.,.,63
Cc1cc(N2C(=O)C(O)=C(C(=O)c3ccc(C)o3)C2c2cccs2)no1 (configuration not stated),.,.,.,.
COc1ccccc1N1C(=O)CC(Sc2nc(C)cc(C)n2)C1=O (configuration not stated),.,.,.,.
Cn1c2ccccc2c2c(C(=O)O)cn(C3CCCC3)c(=O)c21,.,.,.,51
COc1cccc(-n2nnc3c(=O)n(CC(=O)N4CCC(Cc5ccccc5)CC4)cnc32)c1,.,.,.,74
Oc1cc(NCc2cccnc2)ccc1-c1nc2ccccc2o1,.,?,3,?
c1ccc(CCNc2nc3ccccc3n3nnnc23)cc1,.,?,9.2,?
O=C(NCCN1CCOCC1)c1cc2sccc2n1Cc1ccc(Cl)cc1,.,.,.,.
CCOc1cc(C2NC(=O)N(C)C(C)=C2C(=O)OC)cc(Br)c1O (configuration not stated),.,?,4.3,?
COC(=O)c1ccc(C2C(C(C)=O)=C(C)Nc3ncnn32)cc1 (configuration not stated),.,.,.,.
COC(=O)c1sc(N2C(=O)C(O)=C(C(=O)c3ccc(C)o3)C2c2ccc(F)cc2)nc1C (configuration not stated),.,?,3.8,?
COc1ccc2c(c1)C(=O)N(c1ccccc1OC)C(=O)C2,.,?,6.3,?
Cc1oc(-c2cccc(Cl)c2)nc1CN1CCCC(C(=O)NC(C)c2ccc3c(c2)OCCO3)C1 (configuration not stated),.,?,.,.
CC(C)(C)NC(=O)NC(=O)COc1ccccc1C#N,.,?,4,?
COc1ccc(N(CC(=O)N2CCCCC2)S(=O)(=O)c2ccccc2)c(OC)c1,.,.,.,.
CCOc1ccc2nc(N3CCC(C(=O)N4CCN(c5ncccn5)CC4)CC3)sc2c1,.,.,.,.
COc1ccc(-c2c(=O)n(OCc3ccccn3)c3ccccc3[n+]2[O-])cc1OC,.,?,2.5,?
CN(C)c1ccc(/C=C/C(O)=C2/C(=O)N(C)C3(C)CC2c2ccccc2O3)cc1 (configuration not stated),85,?,6.9,?
Cc1c(C(=O)Nc2ccccc2)sc2nc(-c3ccccc3)cn12,.,.,.,74
COc1cc(OC)cc(-c2nnc(Nc3nc4c(F)cccc4s3)o2)c1,.,.,.,.
CCN1CCCC1CNC(=O)C1CCN(Cc2nc(-c3cccc(Br)c3)oc2C)CC1 (configuration not stated),.,.,.,.
O=P(c1ccccc1)(c1ccccc1)C(c1ccco1)N1CCOCC1 (configuration not stated),.,.,.,.
Cc1ccccc1CN1C(=O)C2(OCCCO2)c2ccccc21,.,?,.,?
SMILES,26S disassembly,VLA-4 allo ag,Autofluor Jurkat,VLA-4 antagonist
Cc1nc2cc(Cl)c(Cl)cc2nc1C,.,?,3.1,?
CCOc1nc(-c2ccccc2)ccc1-c1noc(-c2ccc(OC)c(OC)c2)n1,.,.,.,.
CCOC(=O)Cn1c(=O)oc2cc(S(=O)(=O)Nc3cc(Cl)ccc3OC)ccc21,.,?,4.3,?
COc1ccc(-c2nnc(Nc3nc4c(OC)cccc4s3)o2)c(OC)c1,.,.,.,68
Oc1[nH]c2ccccc2c1/C=N/c1nccs1,.,?,9.6,?
O=C(NCC12CC3CC(CC(C3)C1)C2)c1nn2c(c1Cl)NC(c1ccco1)CC2C(F)(F)F (configuration not stated),.,.,.,55
